Assay [1] is described as follows: ATG_PPRE_CIS: Attagene CIS-FACTORIAL HepG2 Assay for human Peroxisome Proliferator-activated Response Element (PPRE) (AID 2282958; active = hit-call score of the fitted dose curve at least 0.9, where 1 is the maximum; inactive = score below 0.9). Conditions: HepG2 PPRE cis-element reporter, Attagene transcription factor profiling; actives raise or lower the signal. Summed up:
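Cells are first transfected transiently with the multiplexed reporter library, then dosed for 24 h. Total RNA is reverse-transcribed, amplified, fluorescently end-labeled and HpaI-cut before capillary electrophoresis; activity is fitted bidirectionally against DMSO controls.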

Assay [2] can be described thus: ATG_NF_kB_CIS: Attagene CIS-FACTORIAL HepG2 Assay for human Nuclear Factor Kappa B (NF-kB) (AID 2282991; active = hit-call score of the fitted dose curve at least 0.9, where 1 is the maximum; inactive = score below 0.9). Conditions: HepG2 Attagene cis-factorial NF-kB reporter mRNA; actives raise or lower the signal. Summed up: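 Endogenous transcription factor activity in HepG2 was captured via cis-regulated reporter constructs; after 24 h dosing, reporter mRNA was reverse-transcribed, amplified, fluorescently labelled and sized by capillary electrophoresis, with activity fitted bidirectionally relative to DMSO.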

Assay [3] deals with Nuclear receptor subfamily 1 group I member 2 (Homo sapiens) (UniProt O75469). Description: ATG_PXR_TRANS: Attagene TRANS-FACTORIAL HepG2 Assay for human Pregnane X Receptor (PXR) (AID 2283008). Summed up:
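Multiplexed TRANS reporter panel in HepG2; this component tracks PXR-Gal4-driven reporter mRNA after 24 h dosing, measured by RT-PCR with capillary electrophoresis fluorescence, fitted against DMSO.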

Assay [4] deals with human RAR-related Orphan Receptor gamma (RORg), RORC (gene 6097) (UniProt P51449). Nature of the assay: ATG_RORg_TRANS: Attagene TRANS-FACTORIAL HepG2 Assay for human RAR-related Orphan Receptor gamma (RORg) (AID 2283011). Summed up: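 Transient MRTU transfection of HepG2 (TRANS format, exogenous NR-Gal4 chimera). 24 h dosing. Total RNA → oligo(dT) RT → PCR → 6-FAM labelling → HpaI cut → CE. Gain vs DMSO.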

In assay [5] the target is Retinoic acid receptor RXR-alpha (Homo sapiens) (UniProt P19793). Nature of the assay: ATG_RXRa_TRANS: Attagene TRANS-FACTORIAL HepG2 Assay for human Retinoid X Receptor alpha (RXRa) (AID 2283012). Summed up:
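Read-out: fluorescent reporter-transcript fragments quantified by capillary electrophoresis after RT-PCR. Transiently transfected HepG2 cells carrying GAL4-UAS reporters and NR-GAL4 chimeras were exposed to chemical for 24 h; activity scored as increase over DMSO.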

Assay [6] deals with human Vitamin D Receptor (VDR), VDR (gene 7421) (UniProt P11473). Description: ATG_VDR_TRANS: Attagene TRANS-FACTORIAL HepG2 Assay for human Vitamin D Receptor (VDR) (AID 2283022). Summed up:
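RT-PCR/capillary electrophoresis read-out of reporter mRNA induction in transiently transfected HepG2; 24 h dosing; chimeric NR-Gal4 (TRANS format); gain-of-signal fit against DMSO baseline.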

Assay [7] is described as follows: TOX21_p53_BLA_p3_viability: Viability Assessment in the Tox21 HCT-116 p53 Agonism Beta-lactamase Assay, Phase 3 (AID 2283593).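 Also: cells exposed to compound for 16 h before reading.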 Summed up:
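HCT-116 cells (4000/well) rested 5 h at 37C, then got DMSO compounds by pin tool (217-fold dilution) for 16 h at 37C, 5% CO2. After the bla read, CellTiter-Glo was added and luminescence read at 30 min, room temperature.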

Assay [8] can be described thus: CCTE_Harrill_HTTr_Viability_MCF7: CCTE's 6-hour Cell Viability Assessment for the High-Throughput Transcriptomics (HTTr) Platform, in MCF-7 cells cultured in DMEM + 10% fetal bovine serum, Harrill Lab (AID 2284010; active = hit-call score of the fitted dose curve at least 0.9, where 1 is the maximum; inactive = score below 0.9). Summed up: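 PI exclusion, high-content imaging; 8-pt dilution series, 6 h exposure; bidirectional fit vs DMSO (neg. ctrl/baseline); gain of signal = loss of membrane integrity.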

Assay [9] is described as follows: CCTE_Harrill_HTTr_Apoptosis_MCF7: CCTE's 6-hour Apoptosis Assessment for the High-Throughput Transcriptomics (HTTr) Platform, in MCF-7 cells cultured in DMEM + 10% fetal bovine serum, Harrill Lab (AID 2284011; active = hit-call score of the fitted dose curve at least 0.9, where 1 is the maximum; inactive = score below 0.9). Summed up: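 Read-out: CellEvent Caspase 3/7 Green signal by high content imaging, gain-of-signal indicating apoptosis. MCF-7 cells, DMEM + 10% FBS, eight-point dilution series, 6 h exposure. Curves fitted bidirectionally relative to DMSO negative control.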

Assay [10] has as its target Nuclear receptor subfamily 1 group I member 3 (Homo sapiens) (UniProt Q14994). Nature of the assay: ATG_CAR_TRANS: Attagene TRANS-FACTORIAL HepG2 Assay for human Constitutive Androstane Receptor (CAR) (AID 2282969).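 Also: activators raise reporter mRNA above DMSO so AC50 marks induction.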 Conditions: HepG2 Attagene TRANS-FACTORIAL CAR reporter. Summed up: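 Steps: transient transfection of HepG2 with multiple GAL4-UAS reporter units; 24 h compound incubation; RNA isolation, RT-PCR, 6-FAM primer extension, HpaI digest; capillary electrophoresis. Gain-of-signal relative to DMSO negative control.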

Assay [11] is described as follows: ATG_M_19_TRANS: Attagene TRANS-FACTORIAL HepG2 Assay for M19 Transcription Factor (Internal Marker) (AID 2282974). Conditions: HepG2 Attagene TRANS-FACTORIAL M19 internal marker reporter. Put shortly:
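Cells: human HepG2, transiently transfected with multiplexed reporter transcription units. Exposure: 24 h. Detection: RT-PCR of reporter mRNA with capillary electrophoresis. Analysis: gain-of-signal vs DMSO.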

Assay [12] deals with Oxysterols receptor LXR-alpha (Homo sapiens) (UniProt Q13133). Description: ATG_LXRa_TRANS: Attagene TRANS-FACTORIAL HepG2 Assay for human Liver X Receptor alpha (LXRa) (AID 2282980). Conditions: HepG2 Attagene TRANS reporter, LXRa transactivation. Summed up: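 Read-out: reporter transcript levels by RT-PCR plus capillary electrophoresis, fluorescence intensity. Transiently transfected HepG2, exogenous NR-GAL4 chimera, GAL4-UAS reporters; 24 h compound exposure. Activity = increase over DMSO negative control.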

Assay [13] has as its target Nuclear receptor subfamily 4 group A member 2 (Homo sapiens) (UniProt P43354). Nature of the assay: ATG_NURR1_TRANS: Attagene TRANS-FACTORIAL HepG2 Assay for human Nuclear Receptor Related Protein 1 (NURR1) (AID 2282985). Conditions: HepG2 Attagene TRANS reporter, mRNA readout. Summed up: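 Chimeric NR-Gal4 proteins were expressed in human HepG2 cells bearing GAL4-UAS reporter units, and induced reporter mRNA was quantified 24 h post-dosing by RT-PCR and capillary electrophoresis.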

The target in assay [14] is human Peroxisome Proliferator-activated Receptor delta (PPARd), PPARD (gene 5467) (UniProt Q03181). Nature of the assay: ATG_PPARd_TRANS: Attagene TRANS-FACTORIAL HepG2 Assay for human Peroxisome Proliferator-activated Receptor delta (PPARd) (AID 2283002). Summed up:
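HepG2 cells transiently transfected with multiplexed GAL4-UAS reporter units and exogenous chimeric NR-Gal4 proteins; 24 h compound exposure. Reporter mRNA measured by RT-PCR, 6-FAM labelling, HpaI digestion and capillary electrophoresis; gain of signal versus DMSO.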

Assay [15] addresses human RAR-related Orphan Receptor beta (RORb), RORB (gene 6096) (UniProt Q92753). Description: ATG_RORb_TRANS: Attagene TRANS-FACTORIAL HepG2 Assay for human RAR-related Orphan Receptor beta (RORb) (AID 2283010). Put shortly:
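HepG2, transient MRTU transfection (GAL4-UAS reporters, exogenous NR-Gal4 chimeras); 24 h compound exposure; total RNA → RT-PCR → 6-FAM primer extension → HpaI digest → CE fluorescence. Positive direction vs DMSO baseline.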

A short description of assay [16]: ATG_XTT_Cytotoxicity: Cytotoxicity Assessment in the Attagene TRANS-FACTORIAL HepG2 Assay (AID 2283584). Summed up: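 XTT readout of cell number in transfected HepG2 cells, 24 h post-dosing; DMSO serves as negative control and baseline, with activity taken as loss of viability signal.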
Assay [17] has as its target Retinoic acid receptor alpha (Homo sapiens) (UniProt P10276). Nature of the assay: ATG_DR5_RAR_CIS: Attagene CIS-FACTORIAL HepG2 Assay for human Retinoic Acid Receptor Alpha (RARE), DR5 submotif (AID 2282934; active = hit-call score of the fitted dose curve at least 0.9, where 1 is the maximum; inactive = score below 0.9). Conditions: HepG2 Attagene cis-factorial RARE DR5 reporter, mRNA; actives raise or lower the signal. Summed up: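 HepG2 cells transiently transfected with multiplexed reporter units under cis (DR5 RARE) promoters, so endogenous transcription factor activity is measured. After 24 h compound exposure, reporter mRNA is quantified by RT-PCR with fluorescent labelling and capillary electrophoresis; bidirectional fitting versus DMSO.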

Assay [18] concerns the target Glucocorticoid receptor (Homo sapiens) (UniProt P04150). Nature of the assay: ATG_GR_TRANS: Attagene TRANS-FACTORIAL HepG2 Assay for human Glucocorticoid Receptor (GR) (AID 2282978).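 Also: activators score as hits since higher reporter transcript over DMSO is fitted.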 Conditions: HepG2 Attagene TRANS GR reporter, mRNA transcription. Summed up: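 In this trans-factorial format, exogenous NR-GAL4 chimeric proteins in transfected HepG2 cells regulate GAL4-UAS reporter transcription. After 24 h treatment, reporter mRNA induction relative to DMSO is read by RT-PCR and capillary electrophoresis.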

The target in assay [19] is human Peroxisome Proliferator-activated Receptor alpha (PPARa), PPARA (gene 5465) (UniProt Q07869). Description: ATG_PPARa_TRANS: Attagene TRANS-FACTORIAL HepG2 Assay for human Peroxisome Proliferator-activated Receptor alpha (PPARa) (AID 2283001). Put shortly:
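Exposure: 24 h, transiently transfected HepG2 cells. Endpoint: GAL4-UAS reporter mRNA, RT-PCR with capillary electrophoresis fluorescence. Baseline: DMSO; increases fitted.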

The target of assay [20] is Bile acid receptor (Homo sapiens) (UniProt Q96RI1). Nature of the assay: ATG_IR1_CIS: Attagene CIS-FACTORIAL HepG2 Assay for human Nuclear Receptor Subfamily 1 Group H Member 4 (NR1H4), IR1 submotif (AID 2282946; active = hit-call score of the fitted dose curve at least 0.9, where 1 is the maximum; inactive = score below 0.9). Conditions: IR1 reporter transcription, actives raise or lower the signal. Summed up: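 Readout: reporter transcript levels by RT-PCR with fluorescent capillary electrophoresis, from HepG2 cells transiently transfected with multiplexed cis-regulated reporters and dosed 24 h. Gain- or loss-of-signal fitted versus DMSO negative control.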

Each structure is given as a SMILES string. Inconclusive results are not listed. Calls of active or inactive are those of the source. The calls were made as follows, unless noted: active = hit-call score of the fitted dose curve at least 0.9, where 1 is the maximum; inconclusive = response in the unintended direction; inactive = score below 0.9.

Usually AC50 stands for the concentration at which the activity in the assay is half-maximal.

Sequence of Retinoic acid receptor alpha (Homo sapiens) (P10276 whole entry, looked up): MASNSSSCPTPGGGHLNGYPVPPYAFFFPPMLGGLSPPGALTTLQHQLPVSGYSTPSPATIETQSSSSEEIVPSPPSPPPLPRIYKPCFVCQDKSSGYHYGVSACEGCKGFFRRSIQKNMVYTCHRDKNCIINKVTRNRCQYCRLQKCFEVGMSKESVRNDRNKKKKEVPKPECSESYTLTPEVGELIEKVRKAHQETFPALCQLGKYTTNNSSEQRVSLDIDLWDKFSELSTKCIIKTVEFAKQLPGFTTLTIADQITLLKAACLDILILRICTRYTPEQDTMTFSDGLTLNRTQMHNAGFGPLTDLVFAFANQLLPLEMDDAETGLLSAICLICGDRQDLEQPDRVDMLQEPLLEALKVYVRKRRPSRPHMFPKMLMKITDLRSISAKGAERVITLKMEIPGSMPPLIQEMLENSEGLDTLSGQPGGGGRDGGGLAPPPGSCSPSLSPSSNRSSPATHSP
Sequence of Retinoic acid receptor RXR-alpha (Homo sapiens) (P19793 whole entry, looked up, the tested form may be a part): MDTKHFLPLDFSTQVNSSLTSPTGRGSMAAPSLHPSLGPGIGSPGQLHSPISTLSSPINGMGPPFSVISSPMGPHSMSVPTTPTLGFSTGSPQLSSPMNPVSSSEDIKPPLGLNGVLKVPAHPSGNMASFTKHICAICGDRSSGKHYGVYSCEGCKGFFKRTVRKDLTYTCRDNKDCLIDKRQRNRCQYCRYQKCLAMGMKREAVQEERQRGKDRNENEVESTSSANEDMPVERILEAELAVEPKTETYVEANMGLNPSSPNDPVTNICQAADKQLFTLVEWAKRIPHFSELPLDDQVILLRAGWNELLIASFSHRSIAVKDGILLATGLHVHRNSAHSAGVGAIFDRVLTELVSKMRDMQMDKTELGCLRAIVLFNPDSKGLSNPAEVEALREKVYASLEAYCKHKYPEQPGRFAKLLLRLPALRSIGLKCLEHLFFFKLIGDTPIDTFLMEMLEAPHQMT
Sequence of Nuclear receptor subfamily 4 group A member 2 (Homo sapiens) (P43354 whole entry, looked up, the tested form may be a part): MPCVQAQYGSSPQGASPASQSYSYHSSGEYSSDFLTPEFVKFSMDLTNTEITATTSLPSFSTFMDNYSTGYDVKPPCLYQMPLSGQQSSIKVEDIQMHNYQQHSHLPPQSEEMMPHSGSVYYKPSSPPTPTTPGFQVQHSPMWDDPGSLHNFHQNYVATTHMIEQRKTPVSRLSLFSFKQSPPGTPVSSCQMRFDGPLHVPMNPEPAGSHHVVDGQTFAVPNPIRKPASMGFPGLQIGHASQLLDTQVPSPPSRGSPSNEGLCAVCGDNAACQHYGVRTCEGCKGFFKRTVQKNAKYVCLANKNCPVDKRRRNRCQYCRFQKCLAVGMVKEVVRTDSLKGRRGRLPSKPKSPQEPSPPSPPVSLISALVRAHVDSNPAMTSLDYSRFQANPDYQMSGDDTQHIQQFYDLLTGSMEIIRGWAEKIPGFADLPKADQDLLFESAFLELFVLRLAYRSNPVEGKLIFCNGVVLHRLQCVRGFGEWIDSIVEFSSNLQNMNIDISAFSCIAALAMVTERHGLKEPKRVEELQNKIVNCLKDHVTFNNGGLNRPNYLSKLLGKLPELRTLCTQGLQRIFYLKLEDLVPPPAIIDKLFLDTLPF
Sequence of Nuclear receptor subfamily 1 group I member 2 (Homo sapiens) (O75469 whole entry, looked up, the tested form may be a part): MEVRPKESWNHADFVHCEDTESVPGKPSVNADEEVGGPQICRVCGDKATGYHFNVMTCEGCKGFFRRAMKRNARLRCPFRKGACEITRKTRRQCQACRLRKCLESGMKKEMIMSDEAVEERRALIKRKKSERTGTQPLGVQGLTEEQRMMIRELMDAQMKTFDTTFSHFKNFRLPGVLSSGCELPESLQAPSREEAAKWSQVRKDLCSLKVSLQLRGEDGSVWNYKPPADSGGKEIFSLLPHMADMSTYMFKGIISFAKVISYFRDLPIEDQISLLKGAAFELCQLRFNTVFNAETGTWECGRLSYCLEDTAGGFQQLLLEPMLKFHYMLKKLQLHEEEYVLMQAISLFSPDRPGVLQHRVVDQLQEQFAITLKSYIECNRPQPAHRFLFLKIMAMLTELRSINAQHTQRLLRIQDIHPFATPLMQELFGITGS
Sequence of human Peroxisome Proliferator-activated Receptor delta (PPARd), PPARD (gene 5467) (Q03181 whole entry, looked up, the tested form may be a part): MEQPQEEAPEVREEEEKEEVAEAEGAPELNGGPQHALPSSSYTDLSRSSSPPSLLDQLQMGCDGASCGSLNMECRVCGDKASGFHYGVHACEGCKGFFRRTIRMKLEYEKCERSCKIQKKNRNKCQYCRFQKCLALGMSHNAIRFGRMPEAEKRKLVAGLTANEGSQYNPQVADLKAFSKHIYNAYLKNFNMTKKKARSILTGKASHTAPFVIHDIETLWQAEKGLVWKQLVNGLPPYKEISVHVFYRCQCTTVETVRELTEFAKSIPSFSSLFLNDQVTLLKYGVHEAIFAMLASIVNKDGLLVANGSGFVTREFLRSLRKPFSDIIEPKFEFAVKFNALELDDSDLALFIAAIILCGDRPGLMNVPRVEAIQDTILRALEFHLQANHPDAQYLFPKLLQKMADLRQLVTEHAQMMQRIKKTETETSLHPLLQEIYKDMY
Sequence of human RAR-related Orphan Receptor gamma (RORg), RORC (gene 6097) (P51449 whole entry, looked up, the tested form may be a part): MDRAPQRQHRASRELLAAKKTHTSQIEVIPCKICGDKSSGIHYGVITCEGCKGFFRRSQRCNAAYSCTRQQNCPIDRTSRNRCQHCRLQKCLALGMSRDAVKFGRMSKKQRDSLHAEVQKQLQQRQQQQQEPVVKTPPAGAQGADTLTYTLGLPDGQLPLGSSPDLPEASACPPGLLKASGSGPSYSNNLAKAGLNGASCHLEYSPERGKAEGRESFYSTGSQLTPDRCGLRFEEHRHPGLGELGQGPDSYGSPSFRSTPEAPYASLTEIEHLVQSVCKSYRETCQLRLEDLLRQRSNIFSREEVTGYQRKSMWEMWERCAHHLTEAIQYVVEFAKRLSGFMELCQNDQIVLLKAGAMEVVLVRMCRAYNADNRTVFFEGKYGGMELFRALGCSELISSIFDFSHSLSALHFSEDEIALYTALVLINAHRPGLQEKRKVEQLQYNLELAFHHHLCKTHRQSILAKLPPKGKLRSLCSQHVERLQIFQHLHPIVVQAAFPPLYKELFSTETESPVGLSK
Sequence of Nuclear receptor subfamily 1 group I member 3 (Homo sapiens) (Q14994 whole entry, looked up, the tested form may be a part): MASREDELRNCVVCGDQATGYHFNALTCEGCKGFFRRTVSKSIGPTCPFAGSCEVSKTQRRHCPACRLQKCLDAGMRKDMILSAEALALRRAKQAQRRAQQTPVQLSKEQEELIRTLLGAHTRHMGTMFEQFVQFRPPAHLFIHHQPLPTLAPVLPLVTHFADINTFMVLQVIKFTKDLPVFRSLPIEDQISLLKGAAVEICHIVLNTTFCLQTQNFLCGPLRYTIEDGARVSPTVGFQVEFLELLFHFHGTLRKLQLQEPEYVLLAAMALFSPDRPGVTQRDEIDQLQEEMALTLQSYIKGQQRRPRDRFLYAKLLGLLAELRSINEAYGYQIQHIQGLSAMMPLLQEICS
Sequence of human Vitamin D Receptor (VDR), VDR (gene 7421) (P11473 whole entry, looked up, the tested form may be a part): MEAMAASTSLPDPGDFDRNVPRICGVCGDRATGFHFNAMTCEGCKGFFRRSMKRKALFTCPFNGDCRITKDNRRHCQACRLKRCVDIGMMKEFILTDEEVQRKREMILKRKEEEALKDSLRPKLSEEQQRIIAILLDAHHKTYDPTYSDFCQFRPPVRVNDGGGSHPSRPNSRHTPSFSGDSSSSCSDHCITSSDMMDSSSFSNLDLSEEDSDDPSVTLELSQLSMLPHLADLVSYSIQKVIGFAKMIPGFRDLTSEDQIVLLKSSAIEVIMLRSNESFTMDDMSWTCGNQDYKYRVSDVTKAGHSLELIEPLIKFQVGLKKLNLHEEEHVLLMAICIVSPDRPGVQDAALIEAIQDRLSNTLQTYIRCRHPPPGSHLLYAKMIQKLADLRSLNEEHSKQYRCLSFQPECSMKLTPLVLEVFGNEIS
Sequence of Oxysterols receptor LXR-alpha (Homo sapiens) (Q13133 whole entry, looked up, the tested form may be a part): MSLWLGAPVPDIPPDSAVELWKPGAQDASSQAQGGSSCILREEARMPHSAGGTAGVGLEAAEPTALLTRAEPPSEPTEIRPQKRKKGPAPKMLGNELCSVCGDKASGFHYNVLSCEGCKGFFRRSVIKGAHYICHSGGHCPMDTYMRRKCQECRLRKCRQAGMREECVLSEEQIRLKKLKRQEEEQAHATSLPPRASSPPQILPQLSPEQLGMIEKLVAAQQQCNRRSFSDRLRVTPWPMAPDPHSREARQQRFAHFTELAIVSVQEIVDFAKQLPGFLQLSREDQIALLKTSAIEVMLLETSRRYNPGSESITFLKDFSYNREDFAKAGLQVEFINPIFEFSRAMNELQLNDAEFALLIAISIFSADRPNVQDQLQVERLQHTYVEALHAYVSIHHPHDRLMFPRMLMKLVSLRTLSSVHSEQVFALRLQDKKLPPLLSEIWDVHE
Sequence of Bile acid receptor (Homo sapiens) (Q96RI1 whole entry, looked up): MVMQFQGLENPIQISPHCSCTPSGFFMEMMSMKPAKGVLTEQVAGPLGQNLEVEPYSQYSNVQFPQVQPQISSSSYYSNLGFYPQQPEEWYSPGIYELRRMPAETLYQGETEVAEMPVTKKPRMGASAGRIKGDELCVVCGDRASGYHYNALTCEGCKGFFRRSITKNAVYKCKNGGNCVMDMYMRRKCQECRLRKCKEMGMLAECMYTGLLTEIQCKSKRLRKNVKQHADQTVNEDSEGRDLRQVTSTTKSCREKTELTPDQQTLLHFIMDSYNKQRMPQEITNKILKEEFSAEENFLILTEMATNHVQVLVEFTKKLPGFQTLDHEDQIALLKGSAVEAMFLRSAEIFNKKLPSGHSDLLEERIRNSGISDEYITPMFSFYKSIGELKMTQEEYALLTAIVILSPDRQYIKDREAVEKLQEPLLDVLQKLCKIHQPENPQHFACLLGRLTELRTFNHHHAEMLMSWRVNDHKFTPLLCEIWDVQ

For the compound `Nc1ccc(Cl)c(Cl)c1`, the compound was classed as inactive in [1], in assay [2], in assay [3], in [4], in assay [5] and in assay [6]. Besides, the outcome in [7], in assay [8] and in assay [9] was inactive.

For the compound `CC(=O)C=Cc1ccccc1`, the call in assay [10], in assay [11], in assay [12], in assay [13], in [14] and in assay [15] was inactive. Moreover, the compound was classed as inactive in assay [4], in assay [6], in assay [8] and in [9]. For the same compound, the AC50 in [2] is 163 µM (active); in assay [3], 35.9 µM (active).

Consider `N#CCNCC#N`, for which the compound was called inactive in assay [1], in [11], in assay [13], in assay [14], in [15] and in assay [4]. The result in assay [5], in [6] and in assay [16] was inactive.

Turning to `Cl/C=C\CCl`, the call in assay [17], in [11], in assay [18], in assay [2], in assay [19] and in assay [14] was inactive. Moreover, the outcome in assay [4], in assay [6], in assay [8] and in assay [9] was inactive.

On to `CCC(Br)(CC)C(=O)NC(N)=O`, for which the outcome in assay [17], in [20], in assay [1], in assay [12], in [3] and in [4] was inactive. The call in [5], in assay [6] and in [16] was inactive.

Consider `COC(C)(C)CCC[C@H](C)C/C=C/C(C)=C/C(=O)OC(C)C`, for which the call in assay [17], in assay [10], in assay [11], in [12], in [4] and in assay [5] was inactive. For the same compound, the compound was called inactive in assay [7]. For the same compound, the AC50 in assay [13] was 121 µM (active); in assay [3] it was 16.3 µM (active).

As for `COCC(=O)N(c1c(C)cccc1C)N1CCOC1=O`, the result in assay [20], in [10], in assay [11], in [14] and in assay [7] was inactive. The AC50 in assay [3] is 27.4 µM (active).

The values above are taken from PubChem BioAssay (EPA / NIEHS).
